High-throughput results (PubChem)
Pol beta inh: blocks human DNA polymerase beta activity; P06746; Pol beta primer extension/strand displacement, fluorescence kinetic; Potency, µM (highest dose often 114 µM), for inactives: top-dose activity change, negative = inhibition, usual class: inhibitors; actives 1.3% (n = 340,000); AID 485314; further: on the % scale 0 is the no-effect control and ±100 the full control effect
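Preincubation: enzyme (10 nM) with compound, 15 min, RT. Reaction: substrate added to 50 nM final. Reads: 0 and 10 min. Analysis: normalized, Hill fit.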
TDP1 block: blocks human tyrosyl-DNA phosphodiesterase 1; Q9NUW8; recombinant TDP1, AlphaScreen DNA substrate cleavage; Potency, µM (series often up to 130 µM), inactives show at the top dose activity change, negative = inhibition, hits mostly inhibitors; actives 0.28% (n = 350,000); AID 485290; further: on the % scale 0 is the no-effect control and ±100 the full control effect; nearly all actives have a fitted effect of over 40% in size
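Recombinant E. coli-expressed Tdp1 (1 nM) preincubated with compound 15 min at RT, then 5'-biotin/3'-phosphotyrosine-FITC DNA substrate (15 nM) added for 5 min. AlphaScreen beads (10 ug/ml) added, 10 min RT; tyrosine-FITC cleavage read as signal loss.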
Pol kappa inh: DNA polymerase kappa (human) inhibition | actives 0.53% (n = 400,000) | Q9UBT6 | purified Pol kappa, fluorescent DNA synthesis assay, 10 min | Potency, µM (highest dose often 107 µM), for the others: at the highest dose activity, negative = inhibition, hits mostly inhibitors; further: on the % scale 0 is the no-effect control and ±100 the full control effect
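Fluorescent qHTS in 1536-well format: enzyme (10 nM) and compound sat 15 min at room temperature before 50 nM substrate (final) was added. Signal taken at 0 and 10 min; no-enzyme buffer wells were negative controls.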
FEN1 inh: inhibitors of human flap endonuclease 1; P39748; Recombinant FEN1 flap cleavage, fluorescence, 15 min; Potency, µM (highest dose often 114 µM), for inactives: at the highest dose activity change, negative = inhibition, most hits filed as inhibitors; actives 0.35% (n = 390,000); further: on the % scale 0 is the no-effect control and ±100 the full control effect; nearly all actives have a fitted effect of over 65% in size
Target sequence (P39748 whole entry, looked up): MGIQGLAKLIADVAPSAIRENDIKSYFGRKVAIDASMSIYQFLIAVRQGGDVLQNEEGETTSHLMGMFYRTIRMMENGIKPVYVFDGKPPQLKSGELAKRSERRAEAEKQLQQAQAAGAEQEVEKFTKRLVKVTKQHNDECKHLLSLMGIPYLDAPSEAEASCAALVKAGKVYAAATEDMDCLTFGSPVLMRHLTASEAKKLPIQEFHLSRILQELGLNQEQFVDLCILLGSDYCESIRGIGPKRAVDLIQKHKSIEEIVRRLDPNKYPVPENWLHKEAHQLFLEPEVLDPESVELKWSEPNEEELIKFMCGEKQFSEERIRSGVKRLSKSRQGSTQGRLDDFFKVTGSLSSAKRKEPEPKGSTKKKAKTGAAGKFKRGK
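Potency values derive from four-parameter Hill fits of normalized qHTS data. The reaction used 10 nM FEN1 preincubated 15 min at room temperature with compound, then 50 nM DNA substrate, read at 0 and 15 min.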
POLH inh: inhibitors of human DNA polymerase eta | recombinant Pol eta, fluorescent DNA replication assay | actives 1.2% (n = 390,000) | Q9Y253 | Potency, µM (top dose mostly 114 µM), inactives show top-dose activity change, negative = inhibition, usual class: inhibitors | AID 588591; further: on the % scale 0 is the no-effect control and ±100 the full control effect
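Pol eta (10 nM) was preincubated with compounds for 15 min at room temperature, after which fluorescent replication substrate (50 nM final) was added to start the reaction. Fluorescence was read kinetically at 0 and 10 min.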
Pol iota inh: blocks human DNA polymerase iota activity. Potency, µM (highest dose often 115 µM), for the others: at the highest dose activity, negative = inhibition, most hits filed as inhibitors. Q9UNA4. actives 1% (n = 390,000). Pol iota fluorescent replication assay, 10 min. AID 588590
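Pol iota at 10 nM preincubated 15 min with compounds at room temperature; reaction started with fluorescent substrate, 50 nM final. Fluorescence read kinetically at 0 and 10 min; buffer-only wells as negative control.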
Numbers without * were called inactive; ? = inconclusive; / = no result shown; ! = a repeat was not active; [ ] = another dose, or the depositor's remark. Compounds with a hit are over-represented: about 2.4% of the library has one in this group of screens. The call rests on the fitted dose curve; in most records, active means well fitted curve in the direction sought with a large enough effect; inconclusive means small, poorly fitted or top-dose-only effect, or another doubt; inactive means no such curve, though single readings can be large; an effect the other way counts as inactive or inconclusive. Potency means the concentration at half of the fitted maximal effect.

SMILES | Pol beta inh | TDP1 block | Pol kappa inh | FEN1 inh | POLH inh | Pol iota inh
Cc1ccccc1CNCCSc1nnnn1-c1ccccc1 | 5.9% | 4.7% | -18.2% | 11.7% | -6.8% | ?
Cc1ccc(C)c(N=Cc2ccc(-c3ccc([N+](=O)[O-])cc3)o2)c1 | 0.8% | 7.0% | -4.1% | -6.1% | -17.7% | 7.4%
COc1cc(/C=C/c2cccc[n+]2C)ccc1OCC(=O)Nc1ccccc1C | -22.1% | / | 5.9% | 0.6% | 0.1% | 9.8%
CC(C)[C@H](O)C1=CCCCC1=O | / | 4.4% | / | / | / | /
CC(=O)N1c2ccc(S(=O)(=O)Nc3ccc(C)c(C)c3)cc2CC1C (stereo not given) | / | 1.8% | / | / | / | /
CCOC(=O)Cc1cc(=O)n2[nH]c(-c3ccc(C)cc3)cc2n1 | 22.4µM* | 7.8% | -37.9% | -5.4% | ? | 79.4µM*
CN(Cc1ccco1)C(=O)CSc1nn2c(=O)c(C(C)(C)C)nnc2s1 | / | / | -23.5% | 10.3% | 79.4µM* | ?
Cc1ccc(CS(=O)Cc2ccc(C(=O)NCc3ccc4c(c3)OCO4)o2)cc1 (stereo not given) | 43.3% | 3.0% | 1.8% | -15.0% | -24.7% | 38.9%
COCCCNC(=O)c1c[nH]c2ccc(S(=O)(=O)N(C)c3ccccc3C)cc2c1=O | 1.1% | / | -0.4% | 11.1% | -24.6% | 53.3%
Cc1ccc(NC(=O)Nc2ccc3c(c2)N(C)C(=O)CS3)nc1 | ? | 4.8%[56.1 µM] | -2.1% | 3.0% | -28.6% | 89.1µM*
Cc1[nH]c2ccccc2c1C(c1c[nH]c2ccccc12)c1c(C)[nH]c2ccccc12 | / | / | 3.1% | 0.5% | / | 29.2%
COC(=O)CSc1nc2c(c(-c3ccco3)c1C#N)CCCC2 | 22.4µM* | / | -11.4% | 2.9% | ? | ?
Cc1ccccc1/C=N/n1c(-c2cc(-c3ccccc3)n[nH]2)n[nH]c1=S | ? | / | -0.3% | 3.4% | -2.1% | 3.2%
COc1ccc(C)cc1NC(=O)CN(C)S(=O)(=O)c1ccc2[nH]c(=O)oc2c1 | -0.3% | 4.5% | 0.0% | -0.6% | -8.8% | 28.6%
CCN(CC)C(=O)CSc1nc2ccc(NC(=O)CSc3nccn3C)cc2s1 | 5.62µM* | 3.3% | -39.6% | -12.3% | -12.7% | 25.1µM*
CC1(C)Cc2c(C#N)c(N3CCN(C(=O)c4ccccc4)CC3)nc(-c3ccco3)c2CS1 | 28.2µM* | 2.4% | -22.1% | -15.4% | 31.6µM* | ?
O=C(CCSc1ccccc1)NCCSCc1ccco1 | ? | 5.5% | -5.9% | -2.2% | ? | 2.0%
COc1ccc(OC)c(N=Nc2c(O)c3ccccc3[nH]c2=O)c1 | / | / | -25.9% | ? | 39.8µM* | ?
O=C(c1csnn1)N1CCC2(CCN(Cc3ccccc3)CC2)CC1 | / | / | -8.0%[60.1 µM] | / | / | /
COc1ccc2oc(=O)c(-c3nnc(NCc4ccco4)s3)cc2c1 | 25.1µM* | -6.8% | ? | ? | ? | 10µM*
C=CCn1c(SCC(=O)NCC2CCCO2)nc2scc(-c3ccccc3)c2c1=O (stereo not given) | 1.8% | 2.4% | -5.1% | -1.5% | -13.2% | -0.9%
O=C(Nc1nccs1)c1cn(-c2ccccc2)nc1-c1ccncc1 | 3.1% | 79.4µM* | ? | -21.7% | ? | 50.5%
COc1ccc(C(=O)Nc2nnc(CC(=O)N/N=C/c3ccc(O)cc3O)s2)cc1 | 5.01µM* | / | / | / | / | /
Cc1cccc2c1-c1sc(C(=O)Nc3cccc([N+](=O)[O-])c3C)cc1CO2 | 0.199µM* | -8.0% | -8.8% | -8.9% | -6.4% | 6.9%
CCN(CC)c1ccc(/C=C/c2ccc3ccccc3n2)cc1 | / | / | 39.8µM* | 44.7µM* | / | ?
CCCCC1=CC2=CC(=O)C(C)(OC(=O)c3cccs3)C(=O)C2=CO1 (stereo not given) | / | -1.9% | ? | -20.3% | 22.4µM* | ?
